Nrf2 activator: activators of Nrf2 (ARE) signaling | AREc32 ARE-luciferase reporter (MCF7-derived line), luminescence, 24 h | Potency, µM (titrated, usually from 46.1 µM), inactives show top-dose activation, usual class: activators | hit rate 0.31% among 410,000 | AID 624171; note: potency is the fitted concentration of half-maximal effect; % of control where 0% means no effect; nearly all actives have a fitted effect of over 65% in size
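AREc32 cells carrying an ARE-driven firefly luciferase reporter were seeded at 1000 cells/well in OPTI-MEM with 5% FBS, then exposed to compound for 24 hr at 37 deg C. Luminescence was read with Steady-Glo after 30 min at RT.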
mIDH1 inhibitor: blocks human mutant IDH1 R132H enzyme | IDH1-R132H enzyme, NADPH consumption, diaphorase/resazurin fluorescence | hit rate 0.093% among 390,000 | AID 602179 | Potency, µM (highest dose often 76.6 µM), without a hit: at the top dose activity change, negative = inhibition, actives largely listed as inhibitors; note: potency is the fitted concentration of half-maximal effect; % is set by controls: 0 for no effect and ±100 for the full control effect; nearly all actives have a fitted effect of over 65% in size
Target sequence (O75874 whole entry R132H, stated change not applied): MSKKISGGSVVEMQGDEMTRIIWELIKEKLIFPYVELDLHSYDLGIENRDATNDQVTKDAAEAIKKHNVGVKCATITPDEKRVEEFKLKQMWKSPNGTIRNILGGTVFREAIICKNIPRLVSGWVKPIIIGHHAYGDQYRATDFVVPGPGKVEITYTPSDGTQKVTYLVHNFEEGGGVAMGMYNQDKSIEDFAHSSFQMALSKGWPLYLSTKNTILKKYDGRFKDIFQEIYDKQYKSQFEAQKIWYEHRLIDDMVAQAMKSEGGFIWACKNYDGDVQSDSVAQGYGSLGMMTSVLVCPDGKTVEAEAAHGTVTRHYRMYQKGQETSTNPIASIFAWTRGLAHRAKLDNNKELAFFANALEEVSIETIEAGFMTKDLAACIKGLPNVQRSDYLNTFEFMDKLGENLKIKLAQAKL
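IDH1-R132H (0.5 ug/mL) preincubated 30 min with compound, then NADPH (0.016 mM) and alpha-KG (2 mM) added; 80 min at RT, pH 7.5. Remaining NADPH coupled via diaphorase/resazurin to fluorescence (540/590 nm); concentration-response curves normalized to no-enzyme control.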
LDHA block: blocks human lactate dehydrogenase A; P00338; AID 1347041; activity change, % (values are at about 110 or 230 µM); hit rate 0.15% among 480,000; purified LDHA, NADH/diaphorase-resazurin fluorescence; stronger effect = lower value; in the data active = activity change below about -30%; inconclusive = mostly about -25% to -30%;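 note: plate controls were DMSO wells for no effect and wells without enzyme for full effect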
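LDH5 2 nM; NADH 0.06 mM, pyruvate 0.2 mM; 200 mM Tris pH 7.4, EDTA, Tween-20; 5 min RT. Detection: diaphorase 0.133 mg/mL + resazurin 37 µM, fluorescence ex540/em590 at 0 and 20 min; normalized to enzyme-free and DMSO wells.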
A549 tox: kills or reduces viability of A549 cells in Nrf2 counter-screen | Potency, µM (top dose mostly 46 µM), without a hit: at the highest dose activity change, negative = cytotoxicity, actives largely listed as inhibitors | A549 ARE-Fluc cells, CellTiter-Fluor viability, 18-24 h | hit rate 0.16% among 390,000; note: potency is the fitted concentration of half-maximal effect; % is set by controls: 0 for no effect and ±100 for the full control effect
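A549 ARE_Fluc cells in 5% FBS OPTI-MEM were exposed to compounds in concentration-response for 18-24 h at 37 deg C. Viability was read by CellTiter-Fluor fluorescence (Ex 405/Em 525) after 30 min, before the luciferase read.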
12-LOX inh: blocks human arachidonate 12S-lipoxygenase | P18054 | purified 12hLO, xylenol orange hydroperoxide absorbance | Potency, µM (series often up to 108 µM), for inactives: at the top dose activity change, negative = inhibition, hits mostly inhibitors | hit rate 1.1% among 580,000 | AID 1671190; note: potency is the fitted concentration of half-maximal effect; % is set by controls: 0 for no effect and ±100 for the full control effect
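Purified human 12hLO at 150 nM in 25 mM Hepes, 0.01% Triton X-100, pH 7.0, preincubated 15 min at room temperature with compound. Reaction started with 40 uM arachidonic acid, 30 min at room temperature. Hydroperoxide measured by Fe-xylenol orange, 573/405 nm absorbance ratio.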
Nrf2 block: blocks Nrf2 signaling. hit rate 2.1% among 360,000. AID 504444. A549 ARE-Fluc reporter, luciferase luminescence, 18-24 h. Potency, µM (doses to about 46 µM), for inactives: at the highest dose activity change, negative = inhibition, actives largely listed as inhibitors; note: potency is the fitted concentration of half-maximal effect; % is set by controls: 0 for no effect and ±100 for the full control effect; nearly all actives have a fitted effect of over 60% in size
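A549 ARE_Fluc cells (5000/well, 5% FBS OPTI-MEM) pre-incubated 2 h, then treated with compounds 18-24 h at 37C/5% CO2 in concentration-response. CellTiter-Fluor viability read first; BugLite luciferase luminescence after 15 min at room temperature gives Nrf2 activity.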
* hit, by the source's call; ? = inconclusive; · = not tested or not shown; ! = not active in a repeat; [ ] = another dose, or the depositor's remark. This is a sample that favours compounds with a hit; in the whole collection about 2.7% have one here. Unless noted, calls come from the whole dose curve; as a rule, active = well fitted curve in the direction sought with a large enough effect; inconclusive = small, poorly fitted or top-dose-only effect, or another doubt; inactive = no such curve, though single readings can be large; an effect the other way counts as inactive or inconclusive.

SMILES	Nrf2 activator	mIDH1 inhibitor	LDHA block	A549 tox	12-LOX inh	Nrf2 block
Oc1ccc(Nc2nc(-c3ccccc3O)nc3ccccc23)cc1	-3.6%	9.2%	4.1	-1.9%	28.2µM*!	-21.9%
NS(=O)(=O)c1ccc(NC(=S)Nc2ccc(S(=O)(=O)N3CCCC3)cc2)cc1	-0.5%	3.6%	-1.5	0.7%	4.6%	-6.0%
Cc1cccc(-n2c(-c3csc(C)c3)n[nH]c2=S)c1	-0.2%	-3.6%	-6.0	-2.4%	?	·
Cc1ccc(C(=O)c2cccc(N)c2)cc1C	-1.8%	-3.2%	0.2	-0.4%	4.1%	5.8µM*
Cc1ccc2nc(SC(C)C(=O)NC3CCCC3)[nH]c2c1 (stereo not drawn)	1.3%	-3.6%	-5.7	-4.1%	-8.5%	-15.2%
O=C(NC1CCCCC1)N1Cc2[nH]cnc2C[C@H]1c1nc(-c2ccncc2)no1	·	·	·	·	12.6µM*	·
Cc1cc2ccccc2n1CC(=O)NCc1ccccc1	·	·	1.7	·	10.6%	·
Cc1ccc(-c2nc(CNC(=O)Nc3ccc(Cl)cc3)c(C)o2)cc1	·	·	-1.8	·	?	·
Nc1c2ccccc2nc2ccccc12	-2.0%	9.2%	8.2	?	-9.8%	20.6µM*
Cc1ccc(S(=O)(=O)NC(=O)NN2CC3CCCC3C2)cc1 (stereo not drawn)	0.2%	9.0%	7.3	-5.4%	3.06µM*!	25.2%
O=C(CSc1nnc(-c2cccnc2)n1C1CC1)c1cc2cc(Cl)ccc2o1	·	·	0.8	·	25.1µM*	·
Cc1cccc2c(-c3ccccc3)cc(=O)[nH]c12	-0.4%	8.9%	-5.3	-3.3%	0.0%	-13.9%
O=C(c1ccc(Sc2cccc(Cl)c2)c([N+](=O)[O-])c1)N1CCN(c2ccccn2)CC1	0.7%	-13.4%	-9.0	-11.9%	0.0%	16.4µM*
NCCCC[C@@H](C(=O)NCCCCCCCCCCC(=O)N1CCNCC1)n1cc(CCO)nn1	0.1%	-12.5%	0.2	9.9%	?	-1.7%
O=C(C[C@H]1C[C@H](C(=O)N2CCCCC2)[C@@]2(CCc3ccccc3)c3[nH]c4cc(-c5ccco5)ccc4c3CCN2C1=O)NCCN1CCOCC1	-4.4%	0.7%[38.3 µM]	0.4	-11.7%	?	-2.5%
Cc1csc(NC(=O)CCc2c(C)nc3cc(-c4ccc(Cl)cc4)nn3c2C)n1	-2.4%	-4.2%	-2.1	0.0%	?	1.46µM*
Cc1ccc(C(C)NS(=O)(=O)c2cccs2)o1 (stereo not drawn)	·	·	-3.5	·	?	·
O=C(NC(=S)NCCc1ccccc1)c1ccc(Cl)cc1	·	·	-5.1	·	?	·
CCc1cc(=O)oc2cc(C)cc(OCC(=O)NC3CC(C)(C)NC(C)(C)C3)c12	·	·	5.5	·	25.2%	·
COc1ccc(-c2nc(C#N)c(N3CCN(C)CC3)o2)cc1OC	·	·	6.0	·	?	·
Cc1ccc(-n2nc3c(=O)n(C(C)C(=O)NCc4ccccc4C)nc(C)c3c2C)cc1 (stereo not drawn)	-0.8%	11.8%	-8.9	-8.8%	?	5.17µM*
O=[N+]([O-])c1cccc(-c2ccc(C(=S)N3CCOCC3)o2)c1	?	0.3%	4.4	1.5%	5.4%	?
O=C(COc1ccc2nc3n(c(=O)c2c1)CCC3)NC1CCCCC1	·	·	2.7	·	-24.0%	·
Cc1cccc(CSCc2ccc(-c3nc(-c4ccc(Br)cc4)no3)o2)c1	·	·	-1.3	·	3.55µM*	·
CC(C)(C)c1ccc(/C=C/C(=O)N[C@@H]2C[C@H]3CC[C@@H]2C3)cc1	·	·	5.3	·	-16.8%	·
SMILES	Nrf2 activator	mIDH1 inhibitor	LDHA block	A549 tox	12-LOX inh	Nrf2 block
CCNC(=S)Nc1ccc(F)c(Cl)c1	·	·	-1.5	·	?	·
CSCCC(NC(=O)c1ccc(Cl)cc1)C(=O)OCC(=O)Nc1ccc(C#N)cc1 (stereo not drawn)	0.1%	3.1%	-2.5	2.2%	31.6µM*	5.7%
COc1ccccc1CNC(=O)c1ccccc1	·	·	1.1	·	-6.3%	·
CC(C)(C)c1nc2cc(NC(=O)c3n[nH]c(=O)c4ccccc34)ccc2o1	·	·	0.6	·	11.7%	·
Nc1nc(-c2ccco2)nn1C(=O)c1ccc(F)cc1	-1.3%	8.6%	-1.9	3.9%	-0.3%	18.4µM*
O=C1C(Cl)=C(N2CCN(c3ccccc3[N+](=O)[O-])CC2)C(=O)c2ccccc21	7.94µM*	4.8%	23.0	-22.3%	-19.3%	0.9%
CCOc1ccc(NC(=O)NCc2nc(-c3cccc(Cl)c3)oc2C)cc1	·	·	4.0	·	-8.5%	·

From PubChem
